According to PubChem BioAssay:
Calls of active or inactive are those of the source.

Test: basal CRE-LacZ reporter activity in PC12 – cell-based, unstimulated, primary screen (AID 1145)
Details: no forskolin, luminescence, 4.5 h, higher = more signal, called active from +8 up or from −8 down

z-score, inactive:
CN(C)C(=O)[C@@]1(CCS(=O)(=O)c2ccccc2)COC(c2ccc(OCCCO)cc2)=N1 -0.562
COc1ccc(C#Cc2ccc3c(c2)[C@]2(C(=O)N3)[C@H](C(=O)Nc3nc4ccccc4s3)[C@H]3C(=O)O[C@H](c4ccccc4)[C@H](c4ccccc4)N3[C@@H]2c2ccc(O)cc2)cc1 0.0653
C=C(CC1([C@@H](NP(=O)(c2ccccc2)c2ccccc2)[C@H]2C[C@@H]2CCCC)CC1)c1ccccc1 0.4
C=CCN1C(=O)[C@@]2(CC=C)N=C(c3ccc(OCCCO)cc3)O[C@H]2c2ccccc21 1.13
CCCC[C@@H]1C[C@H]1[C@@H](NC(=O)c1ccco1)c1ccc(-c2ccccc2)cc1 0.766
C=C(C)[C@@H]1CC=C(C(O)C2C=CC3C(=O)N(C)C(=O)C3N2Nc2ccccc2)CC1 (some centres not stated) 0.626
O=C1C2C=CC(C(O)Cc3ccccc3)N(n3cnnc3)C2C(=O)N1Cc1ccccc1 (configuration not stated) -0.0696
C=C(COC)/C(=C/C[C@@H](OC(C)=O)c1ccc(OCCO)cc1)c1cnc2ccccc2c1 3.77
COCCOC(=O)N1C(=O)[C@@]2(c3cc(C#CCNC(N)=O)ccc31)[C@H](C(=O)N1CCN(c3ncccn3)CC1)[C@H]1C(=O)O[C@H](c3ccccc3)[C@H](c3ccccc3)N1[C@@H]2c1ccc(OCCO)cc1 1.04
C=CCOC(=O)[C@@H]1[C@H]2C(=O)O[C@H](c3ccccc3)[C@H](c3ccccc3)N2[C@H](c2ccc(OCCOC(=O)[C@@H]3C[C@@H]4C(=O)NCC(=O)N4[C@@H]3c3ccc(O)cc3)cc2)[C@@]12C(=O)Nc1ccc(I)cc12 -0.13
CC#CC(=O)Oc1ccccc1C=CC(=O)OCC -0.0696
CCCC[C@@H]1C[C@H]1[C@@H](NC(=O)c1ccco1)c1ccccc1C(F)(F)F 0.773

Test: forskolin-driven CRE-LacZ activity in PC12 – cell-based, CRE-LacZ reporter, forskolin-stimulated, primary screen (AID 1146);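 also: PC12 cells with 6xCRE LacZ reporter stimulated by forskolin 10 µM; beta-galactosidase reporter signal reflecting CREB driven transcription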
Details: luminescence, 4.5 h, higher = more signal, called active from +8 up or from −8 down

z-score, inactive:
COCCOC(=O)N1C(=O)[C@@]2(c3ccccc31)[C@H](c1ccc(O)cc1)N1[C@H](c3ccccc3)[C@H](c3ccccc3)OC(=O)[C@H]1[C@@H]2C(=O)Nc1nc2ccccc2s1 2.42
C=CCOC(=O)[C@H]1[C@@H]2C(=O)O[C@@H](c3ccccc3)[C@@H](c3ccccc3)N2[C@@H](c2ccc(OCCOC(=O)[C@H]3C[C@H]4C(=O)N[C@@H](CCCCN(C)C)C(=O)N4[C@H]3c3ccc(O)cc3)cc2)[C@]12C(=O)Nc1ccc(I)cc12 0.259
NC(=O)[C@@H]1[C@H]2C(=O)O[C@H](c3ccccc3)[C@H](c3ccccc3)N2[C@H](c2ccc(O)cc2)[C@@]12C(=O)Nc1ccccc12 0.276
CC(C)C[C@@H]1NC(=O)[C@H](C(C)C)NC(=O)[C@@]23C(=O)N[C@@H](Cc4ccccc4)C2[C@H](C)[C@@]2(C)O[C@H]2C3/C=C/CC/C=C/CNC1=O (some centres not stated) -1.23
COC(=O)C(CC#Cc1ccc2c(c1)[C@]1(C(=O)N2)[C@H](c2ccc(OCCO)cc2)N2[C@H](c3ccccc3)[C@H](c3ccccc3)OC(=O)[C@H]2[C@@H]1C(=O)Nc1nc2ccccc2s1)C(=O)OC 1.33
O=C1NC(=O)C2C1C=CC(C(O)c1cc(C(F)(F)F)cc(C(F)(F)F)c1)N2Nc1ccccn1 (configuration not stated) 0.403
Cc1ccc(S[C@]2(C(=O)NCCCN(C)C)CC(=O)N(Cc3cc(C(F)(F)F)cc(C(F)(F)F)c3)[C@@H]2c2ccc(CO)cc2I)cc1 1.23
C=C(C(=O)CC[C@@H](OC(=O)c1cccnc1)c1ccccc1OCCO)C(C)C 1.17
COc1cc(NN2C(C(O)c3ccco3)C=CC3C(=O)N(c4ccccc4)C(=O)C32)cc(OC)c1OC (configuration not stated) -0.462
COC(=O)[C@@]1(Cc2ccc(OC)cc2)[C@H]2c3cc(C(=O)N(C)C)n(CCc4ccccn4)c3C[C@H]2CN1C(=O)c1ccccc1 0.577
O=C(NC1CC1)[C@@H]1c2ccccc2C(=O)N(Cc2ccccc2Cl)[C@H]1c1ccc(CO)cc1 -1.69
COC(=O)[C@@]1(Cc2ccc(F)cc2)[C@H]2c3cc(C(=O)N(C)C)n(Cc4ccccc4)c3C[C@H]2CN1C(=O)c1ccccc1 1.42
O=C1C2C=CC(C(O)CCc3ccccc3)N(Nc3ccccc3F)C2C(=O)N1c1ccccc1 (configuration not stated) 0.654
C=C[C@H](CO[Si](CC)(CC)CC)N(Cc1ccc(OC(C)=O)c(OC)c1)S(=O)(=O)c1ccc(Br)cc1 0.685
O=C1O[C@@H](c2ccccc2)[C@@H](c2ccccc2)N2[C@@H](c3ccccc3OCCO)[C@]3(C(=O)Nc4ccc(C#CC5=CCCCC5)cc43)[C@@H](C(=O)N3CCCCCCC3)[C@H]12 0.188
CCOC(=O)[C@H]1C/C=C/C[C@H](C(=O)OCC)C(=O)O[C@H]2[C@@H](OC)O[C@H](CO)[C@@H](OC(=O)c3c(OC)cccc3OC)[C@@H]2OC1=O 1.33
CCC(CC)C(O)C1C=CC2C(=O)NC(=O)C2N1Nc1ccc(Cl)cc1Cl (configuration not stated) -0.273
CCOC(=O)C[C@H]1[C@H](OC(=O)c2ccc(C(=O)c3ccccc3)cc2)[C@@H](NC(=O)c2ccc3ccccc3c2)c2cc(OCCCO)ccc2N1C(=O)Cc1ccc(OC)cc1 -0.383
COC(=O)[C@@]1(CCC(=O)OC(C)(C)C)N=C(c2ccc(OCCCO)cc2)O[C@H]1c1ccccc1N=[N+]=[N-] -1.21
COC(=O)[C@@]1(Cc2ccc(OC)cc2)[C@H]2c3cc(C(=O)N(C)C)n(Cc4ccccn4)c3C[C@H]2CN1C(=O)c1ccccc1 0.97
CCCC[C@@H]1C[C@H]1[C@@H](NC(=O)c1ccccc1)c1ccc(C(=O)OC)cc1 0.0003
CCCCCCc1nc(-c2ccc(OC)nc2)cc2c1[Si](C(C)C)(C(C)C)O[C@H]2c1ccccc1 0.03
COC(=O)C(CC#Cc1ccc2c(c1)[C@]1(C(=O)N2)[C@H](C(=O)Nc2nc3ccccc3s2)[C@H]2C(=O)O[C@H](c3ccccc3)[C@H](c3ccccc3)N2[C@@H]1c1ccccc1OCCO)C(=O)OC 0.372
CN(C)C(=O)[C@@]1(CCS(=O)(=O)c2ccccc2)COC(c2ccc(OCCCO)cc2)=N1 -0.793
COc1ccc(C#Cc2ccc3c(c2)[C@]2(C(=O)N3)[C@H](C(=O)Nc3nc4ccccc4s3)[C@H]3C(=O)O[C@H](c4ccccc4)[C@H](c4ccccc4)N3[C@@H]2c2ccc(O)cc2)cc1 -0.0135
C=C(CC1([C@@H](NP(=O)(c2ccccc2)c2ccccc2)[C@H]2C[C@@H]2CCCC)CC1)c1ccccc1 0.151
C=CCN1C(=O)[C@@]2(CC=C)N=C(c3ccc(OCCCO)cc3)O[C@H]2c2ccccc21 -2.04
CCCC[C@@H]1C[C@H]1[C@@H](NC(=O)c1ccco1)c1ccc(-c2ccccc2)cc1 0.576
C=C(C)[C@@H]1CC=C(C(O)C2C=CC3C(=O)N(C)C(=O)C3N2Nc2ccccc2)CC1 (some centres not stated) 1.26
O=C1C2C=CC(C(O)Cc3ccccc3)N(n3cnnc3)C2C(=O)N1Cc1ccccc1 (configuration not stated) -0.413
C=C(COC)/C(=C/C[C@@H](OC(C)=O)c1ccc(OCCO)cc1)c1cnc2ccccc2c1 -0.861
COCCOC(=O)N1C(=O)[C@@]2(c3cc(C#CCNC(N)=O)ccc31)[C@H](C(=O)N1CCN(c3ncccn3)CC1)[C@H]1C(=O)O[C@H](c3ccccc3)[C@H](c3ccccc3)N1[C@@H]2c1ccc(OCCO)cc1 -0.0748
C=CCOC(=O)[C@@H]1[C@H]2C(=O)O[C@H](c3ccccc3)[C@H](c3ccccc3)N2[C@H](c2ccc(OCCOC(=O)[C@@H]3C[C@@H]4C(=O)NCC(=O)N4[C@@H]3c3ccc(O)cc3)cc2)[C@@]12C(=O)Nc1ccc(I)cc12 -0.974
CC#CC(=O)Oc1ccccc1C=CC(=O)OCC 1.7
CCCC[C@@H]1C[C@H]1[C@@H](NC(=O)c1ccco1)c1ccccc1C(F)(F)F 1.3
